# Compounds with a hit are over-represented: about 2.4% of the library has one in this group of screens.
# TMEM16A act: activators or potentiators of mouse TMEM16A chloride channel; 340,000 tested, 0.3% active; AID 623877; HEK293 TMEM16A/YFP-H148Q/I152L, iodide quench fluorescence; stronger effect = lower value; Q8BHY3; B-score at 10 µM;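 active means fluorescence-ratio B-score plate-corrected deviation score at least 3 library SD below zero, with starting fluorescence score within 5 deviations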;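 further: channel opened by trigger with iodide after compound preincubation; score built on the fluorescence ratio of max minus min over baseline; more negative score means more quench and so TMEM16A activation or potentiation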
# CHT PAM: allosterically activates the human high affinity choline transporter | B-score at 10 µM | 310,000 tested, 0.49% active | AID 488977 | CHT-expressing cells, membrane potential dye, choline EC20; stronger effect = higher value; LV-AA mutant CHT in HEK293 cells | Q9GZV3;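 active means initial fluorescence not abnormally high and integrated response B-score, plate-corrected, over 3 SD above library mean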
# Target sequence (Q9GZV3 whole entry, looked up): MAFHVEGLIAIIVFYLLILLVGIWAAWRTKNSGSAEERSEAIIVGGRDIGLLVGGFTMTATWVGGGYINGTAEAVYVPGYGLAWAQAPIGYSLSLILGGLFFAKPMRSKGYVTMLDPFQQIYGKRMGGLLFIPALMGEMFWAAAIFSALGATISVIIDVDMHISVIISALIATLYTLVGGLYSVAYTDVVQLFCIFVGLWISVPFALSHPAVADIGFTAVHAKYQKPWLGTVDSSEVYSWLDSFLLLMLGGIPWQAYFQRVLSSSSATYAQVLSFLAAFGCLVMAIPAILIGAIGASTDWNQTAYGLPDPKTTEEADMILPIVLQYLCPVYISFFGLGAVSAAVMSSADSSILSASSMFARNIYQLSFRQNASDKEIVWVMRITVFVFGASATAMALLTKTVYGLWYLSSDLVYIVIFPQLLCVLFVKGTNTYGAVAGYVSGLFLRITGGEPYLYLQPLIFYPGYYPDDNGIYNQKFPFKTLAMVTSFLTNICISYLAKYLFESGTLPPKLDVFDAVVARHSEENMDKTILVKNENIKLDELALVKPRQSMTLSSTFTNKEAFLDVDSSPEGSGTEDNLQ
# CHT block: inhibitors of human choline transporter CHT; Q9GZV3; 310,000 tested, 0.86% active; AID 488975; B-score at 10 µM; CHT-expressing cells, membrane potential dye, choline response; stronger effect = lower value;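 active means B-score over 3 SD under the library average, and starting fluorescence ratio not unusually high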;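 further: choline stimulus applied at its EC90 after an EC20 pre-addition; B-score computed on integrated fluorescence ratio after choline addition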
# ANO1 block: blocks the mouse calcium-activated chloride channel TMEM16A. Q8BHY3. HEK293 TMEM16A/YFP iodide influx fluorescence, ionomycin. normalized B-score (activity score, 25-100; higher = stronger inhibition) at 10 µM. 310,000 tested, 1.2% active. AID 588511;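 active means ratio plate-corrected score three or more library SD toward inhibition, starting fluorescence score within five deviations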;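 further: score derived from kinetic fluorescence span divided by baseline fluorescence per well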
# CHT inh conf: human CHT inhibition, confirmatory screen; CHT activity remaining % of control (stronger effect = lower value), % at 10 µM; 2,400 tested, 70% active; CHT-expressing cells, choline membrane potential dye; LV-to-AA substituted CHT, HEK293 cells; shares compounds with CHT block;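 active means choline transporter activity left, mean of duplicates at 10 µM, below buffer-only control mean minus 3 SD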;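 further: depolarization triggered by choline at its EC90 following an EC20 pre-addition; 0% = hemicholinium-3 full block and 100% = buffer-only control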
# HEK293 MPD ctr: CHT inhibitor counter-screen hit in parental HEK293 cells; shares compounds with CHT block; membrane potential dye, choline response; active = decrease or increase beyond buffer ±3SD; 2,400 tested, 4% active; membrane potential ratio readout (active if shifted either direction beyond buffer ±3SD; no single direction) at 10 µM; AID 493222;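 further: parental cells lack the transporter so any hit is non-specific; ratio is peak minus trough fluorescence over baseline after EC90 choline challenge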
# * = called active by the depositor; i = inactive; / = not tested or not shown.
SMILES,TMEM16A act,CHT PAM,CHT block,ANO1 block,CHT inh conf,HEK293 MPD ctr
CCCN(CC(=O)Nc1ccc(F)c(F)c1F)C(=O)c1cc([N+](=O)[O-])ccc1N1CCOCC1,i,i,i,i,/,/
Cc1ccc(C(=O)N/C(=C\c2cccs2)C(=O)NC2CCCCC2)cc1,i,i,-5.1*,i,22.1%*,i
CC(CC1C(C#N)=C(N)SC(N)=C1C#N)c1ccccc1 (stereo not given),i,i,-5.35*,100*,i,i
CC(C)(C)c1cc[n+](-c2[nH]c(=O)sc2/C=N/N=C(\[O-])c2cccnc2)cc1,i,i,i,i,/,/
COc1ccc(S(=O)(=O)N2CCCCCC2)cc1NC(=O)CN1C(=O)CNC1=O,i,/,/,/,/,/
Cc1[nH]n(-c2ccccc2)c(=O)c1N=Nc1ccc2c(c1)OCCO2,i,i,i,i,/,/
CO/C([O-])=N/c1c[n+](-c2ccc(Cl)cc2)no1,i,i,i,i,/,/
CC1=C(C(=O)N2CCCC(CCC(=O)NCc3ccccc3F)C2)OCCO1 (stereo not given),i,i,-6.09*,i,i,i
CCCCn1c(SCC(=O)Nc2cccc(OC)c2)nc2ccc(N3CCOCC3)cc2c1=O,i,i,-5.97*,i,62.2%*,i
COc1ccc(OC)c(/C=N/N2CCN(c3ccc(Cl)cc3)CC2)c1,i,i,i,i,/,/
Cc1[nH]n(-c2ccc(Cl)cc2)c(=O)c1C(=O)c1ccccc1,i,i,-11*,i,i,i
CCCOc1ccc(C(=O)NNC(=S)NC(=O)c2ccccc2)cc1,i,i,-6.58*,100*,55.1%*,i
Cc1ccc(S(=O)(=O)Oc2ccccc2)cc1,i,/,/,/,/,/
O=C(NCc1ccccc1Cl)C(=O)c1c[nH]c2ccccc12,i,i,i,i,/,/
Cc1ccc(C(C(=O)Nc2ccc3c(c2)OCO3)N(C)C(=O)Cc2c[nH]c3ccccc23)cc1 (stereo not given),i,i,i,i,/,/
O=C(CSc1ccccn1)N1CCN(c2ncc(C(F)(F)F)cc2Cl)CC1,i,i,-5.3*,i,i,i
CC(C)OC(=O)c1c(NC(=O)C2CC=CCC2C(=O)O)sc2c1CCCCC2 (stereo not given),i,i,-5.16*,i,i,i
COc1ccc(C(=O)NC(=S)NNC(=O)c2cccc(C)c2)cc1,i,i,-7.75*,25*,i,i
O=C(CN1CCN(Cc2ccc(Cl)cc2)CC1)N1CCc2ccccc21,i,i,-6.25*,i,48.2%*,i
CC(C)(C)CC(C)(C)NC(=S)Nc1ccc2nc(-c3ccccn3)c(-c3ccccn3)nc2c1,i,i,-8.36*,i,45.2%*,i
CCCc1nc2oc(C(=O)OCC)c(N)c2c2c1COC(C)(C)C2,i,i,-6.35*,i,32.5%*,i
O=C(NCCCN1CCCC1)c1ccc2c(c1)N(Cc1ccccc1)CCS2,i,i,-5.41*,i,36.3%*,3.96*
CCCOc1cccc(-c2cc(C(=O)N/N=C/c3ccccn3)c3ccccc3n2)c1,i,i,i,i,/,/
Cc1nnc(SCc2ccc(F)cc2)n1NC/C=C/c1ccccc1,i,i,-7.09*,i,i,i
O=C1Nc2ccc(F)cc2C12Nc1ccccc1-c1nnc(SCc3ccccc3Cl)nc1O2 (stereo not given),i,i,-6.11*,i,i,i
SMILES,TMEM16A act,CHT PAM,CHT block,ANO1 block,CHT inh conf,HEK293 MPD ctr
CCCc1nc2oc3c(NCC4CCCO4)ncnc3c2c2c1COC(C)(C)C2 (stereo not given),i,i,-8.07*,i,16.0%*,i
CCCCCN(C(=O)CCC(=O)OCC(=O)N(C)Cc1ccccc1C)c1c(N)n(CCCC)c(=O)[nH]c1=O,i,i,i,i,/,/
O=C(Nn1c(O)c(C=C2N=c3ccccc3=N2)sc1=S)c1ccc(Cl)cc1,i,i,i,i,/,/
CCOc1ccc(NC(=O)Cn2nc(-c3ccccc3Cl)n(CC)c2=S)cc1,i,i,i,i,i,i
Cc1ccc(NC(=O)COC(=O)CN2C(=O)COc3ccccc32)cc1,i,i,-4.96*,i,43.0%*,i
CCN(CC(=O)NCc1ccc(F)cc1)C(=O)c1ccc(C(=O)c2ccccc2)cc1,i,i,-5.75*,i,i,i
CCCC(=O)Nc1ccc(NC(=O)c2ccccn2)cn1,/,i,i,i,/,/
O=C(/C=C/c1ccccc1)N1CCC(Cc2ccccc2)CC1,i,i,-5.29*,i,i,i
Brc1cc2c(cc1Br)OCCOCCOCCO2,i,i,i,i,/,/
CCOc1nc(-c2ccccc2)ncc1Oc1ccccc1,i,i,-5.03*,i,i,i
COc1ccc(NC(=O)C2CCN(c3ncnc4c3nc3n4CCCCC3)CC2)c(OC)c1,i,i,i,i,/,/
CCCn1c(SCC(=O)N2CCCCC2)nc2c1c(=O)n(C)c(=O)n2C,i,i,i,i,/,/
CCc1nc(NCc2ccccn2)c2oc3ccccc3c2n1,i,i,i,i,56.3%*,i
N#Cc1cccc(S(=O)(=O)N2CCN(c3ccnc4cc(Cl)ccc34)CC2)c1,i,i,i,i,/,/
CC(C)N(Cc1nccn1C)C(=O)c1cc(COc2ccc3ncccc3c2)on1,i,i,i,i,/,/
CC(=O)c1ccc(N2CCN(CC(=O)N(C3CC3)C3CCS(=O)(=O)C3)CC2)c(F)c1 (stereo not given),i,/,/,/,/,/
COc1ccc(CCNC(=O)C2CCCN(S(=O)(=O)c3ccccc3)C2)cc1 (stereo not given),i,i,i,i,/,/
O=C(NCc1cccnc1)c1ccc(COc2ccccc2Cl)o1,i,i,-5.36*,i,58.3%*,i
CC(NC(=O)NC1CCCCC1)c1ccc2c(c1)OCO2 (stereo not given),i,i,-6.71*,i,66.1%*,i

# Compound activity as filed in PubChem BioAssay.
